# Screens (PubChem)
# VHR inh abs – DUSP3 (human) phosphatase inhibition. actives 0.52% (n = 290,000). P51452. recombinant VHR phosphatase, pNPP absorbance. inhibition, % at 13.3 µM; in the data active = inhibition above about 50%
# Target sequence (P51452 whole entry, looked up): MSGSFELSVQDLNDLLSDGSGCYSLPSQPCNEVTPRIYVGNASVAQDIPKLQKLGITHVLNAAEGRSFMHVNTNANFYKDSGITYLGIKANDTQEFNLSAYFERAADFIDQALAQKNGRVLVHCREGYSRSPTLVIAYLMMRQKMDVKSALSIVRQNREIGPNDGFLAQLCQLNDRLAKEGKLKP
# BJeLR lethal – kills HRASV12-expressing BJeLR cells; actives 0.17% (n = 300,000); AID 1554; BJeLR (HRASV12) viability, CellTiter-Glo ATP luminescence, 48 h; inhibition, % (test concentration not listed); in the data active = inhibition above about 50%
# PrP UTR inh – suppresses PrP 5' UTR mRNA reporter expression; cell-based PrP 5' UTR mRNA reporter, plate reader; actives 0.35% (n = 340,000); inhibition, % (no concentration beside the values); AID 488862; in the data active = inhibition above about 52%; note: 0 = median of the neutral control wells
# MazF activator – activators of E. coli MazEF toxin-antitoxin RNase; P0AE70; FAM/BHQ RNA-DNA oligo cleavage fluorescence, 5 h; activation, % at 20 µM; actives 0.32% (n = 350,000); in the data active = activation above about 50%
# Target sequence (P0AE70 whole entry, looked up): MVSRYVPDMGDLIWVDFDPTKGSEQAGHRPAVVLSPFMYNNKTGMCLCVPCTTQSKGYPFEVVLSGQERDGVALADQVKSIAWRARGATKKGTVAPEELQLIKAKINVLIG
# PfHsp40 rescue – compounds rescuing yeast from Plasmodium falciparum HSP40 toxicity | S. cerevisiae expressing PfHsp40, growth rescue, ATP luminescence | growth rescue, % at 12.5 µM | actives 0.68% (n = 340,000) | AID 504582; in the data active = growth rescue above about 28%, passing the limit was not always enough;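 note: yeast W303a lacking pdr1 and pdr3 grown in galactose medium; growth measured after three days at 30 °C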
# PrPC TRFRET – inhibitors of human cell surface prion protein PrPC. actives 0.43% (n = 370,000). TR-FRET read-out. inhibition, % at 13.8 µM; in the data active = inhibition above about 24%; note: 0% = median of the test wells and 100% = reference compound wells
# An asterisk follows results filed as active; nt = not tested or not shown. In the library only some 2.1% were active in any assay of this set; here they are far more common.
SMILES,VHR inh abs,BJeLR lethal,PrP UTR inh,MazF activator,PfHsp40 rescue,PrPC TRFRET
COc1ccc(NC(=O)C2CCCN(S(=O)(=O)c3ccc4c(c3)CCCN4C(C)=O)C2)cc1 (stereo not drawn),29,-2,-12,-3,0,2
CC(C)(O)/C=C/C(=O)[C@](C)(O)C1[C@H](O)C[C@@]2(C)C3CC=C4C(C=C(O[C@@H]5O[C@H](CO)[C@@H](O)[C@H](O)[C@H]5O)C(=O)C4(C)C)[C@]3(C)C(=O)C[C@]12C (stereo partly drawn),nt,nt,-11,8,-1,8
CC1=C(C(=O)N2CCOCC2)CC(CC(=O)NCc2cccs2)C(=O)N1CCC1=CCCCC1 (stereo not drawn),nt,nt,nt,0,nt,2
CCN(CC(=O)Nc1c(F)cccc1F)C(=O)CCN1C(=O)C2CC=CCC2C1=O (stereo not drawn),nt,-1,-21,3,-1,0
COC(=O)c1ccc(OC)c(-c2c(OC)cc(OC)cc2OC)c1,40,-9,-6,2,-1,-4
Cc1ccc(-c2cc(-c3ccc(F)cc3)n[nH]2)c(O)c1,13,5,-63,14,180*,5
CC(C)Oc1ccc(-c2csc(N3CCC(C(N)=O)CC3)n2)cc1,nt,nt,nt,nt,nt,-7
COc1ccc(Cc2c(C3CCCCC3)nc3c(C)cc(Br)cn23)c(C)c1,nt,nt,nt,nt,nt,4
CC(=O)Nc1ccc(C23CC4CC(CC(C4)C2)C3)cc1,40,10,-45,-3,11,-5
CCOC(=O)c1cnc(-n2nc(C)cc2C)nc1NC1CCCCC1,19,-13,-10,8,92*,23
O=C(c1ccccc1F)N1CCN(S(=O)(=O)c2ccc3ccccc3c2)CC1,-5,-10,-8,2,30*,8
N#CCCn1cc(/C=C(\C#N)c2nc3ccccc3s2)c(-c2ccc(F)cc2)n1,-14,-4,-15,53*,0,2
CC(=O)c1sc(NC(=O)C2CC(=O)N(Cc3ccccc3)C2)nc1-c1ccccc1 (stereo not drawn),nt,-4,-12,-7,nt,-2
CCN1C(=O)CC(N2CCN(c3ccc(Cl)cc3)CC2)C1=O (stereo not drawn),12,10,-10,5,0,-5
CCCC1COC(Cn2cncn2)(c2ccc(C)cc2)O1 (stereo not drawn),5,4,-19,-6,132*,-8
O=C1SC(Cc2ccccc2)C(=O)N1c1ccccc1 (stereo not drawn),8,89*,nt,14,nt,8
Cc1ccc(CN2C(=O)CCC2C(=O)NC(C)C)cc1 (stereo not drawn),-15,-6,-15,0,78*,6
CCN(CC)C(=O)CC[C@@H]1CC[C@]2(CCCN(Cc3nccs3)C2)O1,nt,nt,nt,nt,nt,-10
COc1ccc(C2CC(C)(c3ccc(OC)cc3OC)Nc3ccccc3N2)c(OC)c1 (stereo not drawn),15,1,-13,1,0,9
CCOc1ccc(NC(=O)NCC2CCN(Cc3ccc(F)cc3)CC2)cc1,57*,-4,-24,6,-1,-7
CCOc1ccc(/C=N/NC(=O)CN2CCCCC2)cc1OCC,54*,6,-9,9,0,-3
Cc1ccc(C(=O)C(SC(C)(C)C)n2cncn2)cc1 (stereo not drawn),10,8,-14,1,467*,0
Cc1ccc(NC(=S)NC(=O)CC2CC(C)(C)OC2=O)cc1 (stereo not drawn),58*,1,-16,12,-1,-5
CCCNc1nc(-c2cc(C(=O)Nc3ccccc3)on2)cc(C(C)C)n1,nt,-11,-24,0,365*,1
Cc1ccc(-c2nc3ccc([N+](=O)[O-])cc3[nH]2)cc1,7,7,-20,10,111*,-6
SMILES,VHR inh abs,BJeLR lethal,PrP UTR inh,MazF activator,PfHsp40 rescue,PrPC TRFRET
N/C(=N\OC(=O)c1cc([N+](=O)[O-])ccc1Cl)c1ccccn1,-6,3,-22,1,0,-16
OCCN(Cc1ccccc1)CC(O)COc1ccc2c(c1)OCO2 (stereo not drawn),2,6,0,9,0,-9
O=C(CSc1nnc(-c2ccc(Cl)cc2)n1-c1ccccc1)NN=Cc1c[nH]c2ccccc12,nt,nt,nt,nt,nt,20
Cc1ccc(-c2csc3ncnc(SCC(=O)O)c23)cc1,0,-8,-19,-4,1,10
Brc1ccc(OCc2ccccc2)c(CNCc2ccncc2)c1,-11,7,-22,5,122*,13
CSc1ccc(C=Nn2c(-c3cc(C)[nH]n3)n[nH]c2=S)cc1,nt,nt,nt,nt,nt,-4
O=c1cc(CN2CCCc3ccccc32)nc2sccn12,6,11,-16,91*,-2,-15
COc1ccc(/C=N/Nc2nnc(-c3ncc[nH]3)c3ccccc23)cc1,23,-9,-47,-2,0,nt
Cc1ccc(OCCOc2ccc(Cl)cc2Cl)c(Br)n1,nt,nt,nt,nt,nt,9
CC(OC(=O)c1c2c(nc3ccccc13)/C(=C\c1ccc3c(c1)OCO3)CCC2)C(=O)Nc1ccc(S(N)(=O)=O)cc1 (stereo not drawn),6,nt,3,165*,2,nt
O=[N+]([O-])c1ccc(Cl)c(-c2ccc(/C=N/c3c(-c4ccco4)nc4ccccn34)o2)c1,27,7,-8,95*,1,-14
O=C(c1ccccc1F)N1CCN(c2cccc(C(F)(F)F)c2)CC1,33,12,-20,-4,121*,2
Cc1ccc(S(=O)(=O)N2CCC(C(=O)N3CCN(c4ccccn4)CC3)CC2)cc1,6,2,-9,0,1,-4
Cc1ccc(-c2cc(-c3ccc(C)cc3O)[nH]n2)cc1,-10,2,-56,11,-1,3
CCC1(C)NC(C(=O)O)Cc2c1[nH]c1ccccc21 (stereo not drawn),60*,-7,-30,3,0,-6
COc1ccc(Cl)cc1NC(=O)CN(C)CC(=O)Nc1ccc(S(N)(=O)=O)cc1,53*,-12,-9,1,0,-8
Brc1ccc(-c2nnc3sc(CNCc4ccc5c(c4)OCO5)cn23)cc1,2,-3,-6,-2,0,-9
Cc1cccc(N(C)S(=O)(=O)c2ccc(-c3cnc(C4CC4)o3)cc2)c1,2,65*,59*,-7,-2,9
Cc1cccc(OCC(=O)NNC(=O)c2ccccc2OCc2c(C)noc2C)c1,nt,nt,-10,1,-1,0
O=C(O)c1ccc(NC(=O)c2cccc(S(=O)(=O)Nc3ccc(C(=O)O)cc3)c2)cc1,-47,-5,-5,8,-2,-8
CCC(C)Sc1ccc(-c2nc3ccccn3c2NCc2ccccc2)cc1OC (stereo not drawn),nt,nt,-3,0,89*,nt
O=C(Nc1ncccc1O)c1cccc(S(=O)(=O)N2CCCC2)c1,nt,4,-14,6,1,5
